Assay results: PubChem BioAssay (NCATS)
Results filed as inconclusive are left out. The source made the active and inactive calls. Unless noted, the call rests on the fitted dose curve; in most records, active means well fitted curve in the direction sought with a large enough effect; inconclusive means small, poorly fitted or top-dose-only effect, or another doubt; inactive means no such curve, though single readings can be large; an effect the other way counts as inactive or inconclusive.

Experiments:
[1] = NCATS anti-infectives library activity on HEK293 viability as a counter-qHTS vs the C. elegans viability qHTS (AID 1745854); further: on the % scale 0 is the no-effect control and ±100 the full control effect
Procedure, shortened: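 CellTiter-Glo luminescence, read on a CCD imager, scored viability of HEK293 cells after 24 hr compound exposure at 37C. Library tested in several concentrations, 1:5 steps, up to 41.7 uM; digitonin served as control.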

[2] = biological target: Glutathione peroxidase 1 (Homo sapiens) (UniProt P07203); assay: Primary qHTS Assay for Inhibitors of Recombinant Selenoprotein Glutathione Peroxidase 1 (GPX1) (AID 1845191); further: nearly all actives have a fitted effect of over 65% in size
Procedure, shortened: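 NADPH consumption tracked by fluorescence at 340/450 nm between t=0 and t=15 min, room temperature. Final mix: 10 nM GPX1, 100 nM glutathione reductase, 1 mM GSH, 0.5 mM NADPH, 0.5 mM cumene hydroperoxide, 0.01% BSA; 30 min compound–enzyme preincubation.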

[3] = NCATS anti-infectives library activity on the primary C. elegans qHTS viability assay (AID 1745855; calls by dose curve; further: potency means the concentration at half of the fitted maximal effect)
Procedure, shortened: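 Titration-based screen in worms: eggs hatched overnight in M9, L1 larvae fed TOP10 capsules in S medium with compound, incubated 21 °C for 7 days; fluorescent objects gated by size and intensity at days 0, 3 and 7.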

[4] = biological target: Phospholipid hydroperoxide glutathione peroxidase GPX4 (Homo sapiens) (UniProt P36969); assay: Primary qHTS Assay for Inhibitors of Recombinant Selenoprotein Glutathione Peroxidase 4 (GPX4) (AID 1845192); further: nearly all actives have a fitted effect of over 65% in size
Procedure, shortened: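 NADPH consumption followed by fluorescence at 340/450 nm, t=0 and after 15 min at room temperature. Reaction started with cumene hydroperoxide (0.5 mM final) after 30 min compound–GPX4 preincubation; final 200 nM GPX4, 100 nM GR, 1 mM GSH, 0.5 mM NADPH.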

[5] = Viability counterscreen for antagonist of constitutive androstane receptor (CAR) against the NCATS DSHEA and TCM libraries (AID 1794837);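 further: compound exposure lasted 24 h before viability reading; 0% is about no effect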
Procedure, shortened: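 Counterscreen performed in a 1536-well qHTS format using HepG2-CYP2B6-hCAR cells; samples titrated in the presence of 48 uM CITCO, with viability measured fluorometrically (405/540 nm) after 24 h.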

[6] = Viability counterscreen for agonist of constitutive androstane receptor (CAR) against the NCATS DSHEA and TCM libraries (AID 1794838); further: 0% is about no effect
Procedure, shortened: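 Multiplexed counterscreen: after 24 h compound exposure with 0.75 uM PK11195, HepG2-CYP2B6-hCAR viability was quantified fluorimetrically (CellTiter-Fluor, 405/540 nm) prior to the ONE-Glo luciferase read.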

[7] = biological target: Nuclear receptor subfamily 1 group I member 3 (Homo sapiens) (UniProt Q14994); assay: Primary qHTS for agonist of constitutive androstane receptor (CAR) against the NCATS DSHEA and TCM libraries (AID 1794839);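 further: HepG2 cells expressing human CAR with a CYP2B6 reporter plus PK11195 antagonist; luciferase reporter luminescence read with ONE-Glo; 0% is about no effect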
Procedure, shortened: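 Concentration–response screen in HepG2-CYP2B6-hCAR cells under 0.75 µM PK11195; 24 h exposure; luminescent reporter signal with multiplexed fluorescent viability.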

[8] = HepG2 viability counterscreen (readout 2: ATP content) against the NCATS DSHEA and TCM libraries (AID 1794840);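 further: HepG2 cells exposed to substances for about 24 h; 0% is about no effect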
Procedure, shortened: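 After HepG2 cells attach for ~4 h, substances are added and incubated ~24 h at 37C, 5% CO2. GF-AFC fluorescence then CellTiter-Glo luminescence give protease and ATP readouts.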

[9] = biological target: Cytochrome P450 2D6 (Homo sapiens) (UniProt P10635); assay: qHTS for inhibitors of CYP2D6 against the NCATS DSHEA and TCM libraries (AID 1919972); further: on the % scale 0 is the no-effect control and ±100 the full control effect
Procedure, shortened: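 qHTS, concentration–response format with most substances from 19.5 nM. CYP2D6 + pro-luciferin substrate, 15 min with compound, then 1x NADPH regen, 30–45 min RT dark. Glo detection 30 min, luminescence. Quinidine control.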

[10] = biological target: Cytochrome P450 2C9 (Homo sapiens) (UniProt P11712); assay: qHTS for inhibitors of CYP2C9 against the NCATS DSHEA and TCM libraries (AID 1919973); further: potency means the concentration at half of the fitted maximal effect
Procedure, shortened: (§1)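 Substances were tested against enzyme with a pro-luciferin substrate; minus-enzyme wells served as background. After NADPH-initiated oxidation (30-45 min, RT), light was generated with P450-Glo reagent.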

[11] = biological target: Cytochrome P450 2C19 (Homo sapiens) (UniProt P33261); assay: qHTS for inhibitors of CYP2C19 against the NCATS DSHEA and TCM libraries (AID 1919974);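 further: luminescence from luciferin released by CYP2C19 oxidation of a pro-luciferin substrate; on the % scale 0 is the no-effect control and ±100 the full control effect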
Procedure, shortened: as §1

[12] = KB-3-1 P-gp reporter qHTS against the NCATS DSHEA and TCM libraries (AID 1919975); further: 0% is about no effect
Procedure, shortened: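 Cell viability qHTS: 500 KB-3-1 cells/well, substances in titration, ~72 h, 37C; luminescent CellTiter-Glo read.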

[13] = qHTS Counterscreen for compound interference against the NCATS DSHEA and TCM libraries (AID 1919978); details: firefly luciferase detection reagent interference, luminescence;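 further: compounds preincubated with 1 µM D-luciferin or buffer before detection reagent; % of control where 0% means no effect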
Procedure, shortened: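 Interference check: test samples were incubated with D-luciferin (final 1 uM) or buffer only for 15 min, room temperature, in a qHTS titration up to 39.8 uM, then developed with detection reagent and read by luminescence.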

[14] = Dual reporter qHTS for agonist of Pregnane X Receptor (hPXR) against the NCATS DSHEA and TCM libraries: Fluorescence readout (AID 1920058); further: 0% is about no effect
Procedure, shortened: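 Fluorescence read-out for cell viability: CellTiter-Fluor, 1 h at 37 °C, Ex/Em 405/540 nm. This followed ~24 h treatment of hPXR-Luc HepG2 cells with substances in agonist mode.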

[15] = biological target: Nuclear receptor subfamily 1 group I member 2 (Homo sapiens) (UniProt O75469); assay: Dual reporter qHTS for agonist of Pregnane X Receptor (hPXR) against the NCATS DSHEA and TCM libraries: Luminescence readout (AID 1920059); further: 0% is about no effect
Procedure, shortened: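 Luminescent PXR reporter read (ONE-Glo) after a CellTiter-Fluor viability read, following 24 h, 37C treatment of HepG2 cells stably carrying hPXR-Luc.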

[16] = biological target: Nuclear receptor subfamily 1 group I member 2 (Homo sapiens) (UniProt O75469); assay: Dual reporter qHTS for antagonist of Pregnane X Receptor (hPXR) against the NCATS DSHEA and TCM libraries: Luminescence Readout (AID 1920060);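 further: HepG2 cells carrying hPXR luciferase reporter stimulated with rifampicin at 2 µM; 0% is about no effect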
Procedure, shortened: (§2)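 Antagonist mode: rifampicin 2 uM final co-added with compounds to hPXR-LucHepG2 cells for 24 h at 37C. Viability by CellTiter-Fluor, Ex/Em 405/540 nm, 1 h; reporter by ONE-Glo luminescence.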

[17] = Dual reporter qHTS for antagonist of Pregnane X Receptor (hPXR) against the NCATS DSHEA and TCM libraries: Fluorescence Readout (AID 1920061); further: 0% is about no effect
Procedure, shortened: as §2

Chain of Glutathione peroxidase 1 (Homo sapiens) (P07203 whole entry, looked up): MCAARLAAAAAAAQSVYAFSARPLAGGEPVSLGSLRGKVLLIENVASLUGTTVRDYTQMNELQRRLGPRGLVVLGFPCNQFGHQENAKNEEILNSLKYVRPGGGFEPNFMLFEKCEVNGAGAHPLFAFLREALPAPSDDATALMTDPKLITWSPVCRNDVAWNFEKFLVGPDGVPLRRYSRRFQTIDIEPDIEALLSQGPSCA
Chain of Nuclear receptor subfamily 1 group I member 2 (Homo sapiens) (O75469 whole entry, looked up): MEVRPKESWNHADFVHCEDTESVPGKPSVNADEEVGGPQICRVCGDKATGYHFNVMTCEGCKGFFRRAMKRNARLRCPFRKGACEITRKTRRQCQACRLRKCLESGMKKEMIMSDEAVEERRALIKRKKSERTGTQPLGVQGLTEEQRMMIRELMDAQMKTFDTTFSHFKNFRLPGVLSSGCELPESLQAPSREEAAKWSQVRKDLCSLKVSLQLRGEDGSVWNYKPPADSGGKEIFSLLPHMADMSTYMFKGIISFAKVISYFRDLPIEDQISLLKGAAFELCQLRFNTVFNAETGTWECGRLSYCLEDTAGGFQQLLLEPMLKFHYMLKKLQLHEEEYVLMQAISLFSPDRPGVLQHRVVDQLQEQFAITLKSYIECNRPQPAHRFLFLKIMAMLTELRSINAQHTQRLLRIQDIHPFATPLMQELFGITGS
Chain of Cytochrome P450 2D6 (Homo sapiens) (P10635 whole entry, looked up): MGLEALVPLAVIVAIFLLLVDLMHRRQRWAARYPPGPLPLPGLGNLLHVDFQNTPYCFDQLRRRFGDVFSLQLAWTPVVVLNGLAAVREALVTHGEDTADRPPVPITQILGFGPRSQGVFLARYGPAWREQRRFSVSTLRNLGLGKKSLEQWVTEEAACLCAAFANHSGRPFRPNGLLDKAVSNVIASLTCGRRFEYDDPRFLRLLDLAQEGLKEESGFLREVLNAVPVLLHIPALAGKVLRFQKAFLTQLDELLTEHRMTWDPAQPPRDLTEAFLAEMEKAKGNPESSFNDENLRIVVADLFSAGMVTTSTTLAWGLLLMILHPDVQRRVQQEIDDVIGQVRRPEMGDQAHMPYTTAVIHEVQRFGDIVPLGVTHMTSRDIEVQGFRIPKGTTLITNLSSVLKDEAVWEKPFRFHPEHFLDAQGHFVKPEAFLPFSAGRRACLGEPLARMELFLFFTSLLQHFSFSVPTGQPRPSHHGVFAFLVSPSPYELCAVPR
Chain of Phospholipid hydroperoxide glutathione peroxidase GPX4 (Homo sapiens) (P36969 whole entry, looked up): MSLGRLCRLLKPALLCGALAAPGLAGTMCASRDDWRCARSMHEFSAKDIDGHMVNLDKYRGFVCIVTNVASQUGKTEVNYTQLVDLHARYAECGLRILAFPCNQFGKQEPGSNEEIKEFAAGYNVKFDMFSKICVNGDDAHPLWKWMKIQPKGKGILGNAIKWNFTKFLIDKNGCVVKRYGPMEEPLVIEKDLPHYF
Chain of Cytochrome P450 2C9 (Homo sapiens) (P11712 whole entry, looked up): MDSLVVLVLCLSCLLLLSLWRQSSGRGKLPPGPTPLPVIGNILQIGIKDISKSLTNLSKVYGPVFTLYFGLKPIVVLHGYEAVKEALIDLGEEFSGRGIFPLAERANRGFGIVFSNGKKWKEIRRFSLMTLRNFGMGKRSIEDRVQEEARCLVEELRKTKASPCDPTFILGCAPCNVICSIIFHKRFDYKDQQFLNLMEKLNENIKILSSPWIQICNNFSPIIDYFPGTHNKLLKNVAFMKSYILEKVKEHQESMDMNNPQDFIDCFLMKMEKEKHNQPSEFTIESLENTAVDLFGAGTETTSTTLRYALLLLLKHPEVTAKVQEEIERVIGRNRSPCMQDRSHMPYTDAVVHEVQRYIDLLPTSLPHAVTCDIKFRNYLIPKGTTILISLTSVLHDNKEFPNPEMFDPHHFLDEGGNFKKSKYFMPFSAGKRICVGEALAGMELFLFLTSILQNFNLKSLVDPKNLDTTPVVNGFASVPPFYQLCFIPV
Chain of Cytochrome P450 2C19 (Homo sapiens) (P33261 whole entry, looked up): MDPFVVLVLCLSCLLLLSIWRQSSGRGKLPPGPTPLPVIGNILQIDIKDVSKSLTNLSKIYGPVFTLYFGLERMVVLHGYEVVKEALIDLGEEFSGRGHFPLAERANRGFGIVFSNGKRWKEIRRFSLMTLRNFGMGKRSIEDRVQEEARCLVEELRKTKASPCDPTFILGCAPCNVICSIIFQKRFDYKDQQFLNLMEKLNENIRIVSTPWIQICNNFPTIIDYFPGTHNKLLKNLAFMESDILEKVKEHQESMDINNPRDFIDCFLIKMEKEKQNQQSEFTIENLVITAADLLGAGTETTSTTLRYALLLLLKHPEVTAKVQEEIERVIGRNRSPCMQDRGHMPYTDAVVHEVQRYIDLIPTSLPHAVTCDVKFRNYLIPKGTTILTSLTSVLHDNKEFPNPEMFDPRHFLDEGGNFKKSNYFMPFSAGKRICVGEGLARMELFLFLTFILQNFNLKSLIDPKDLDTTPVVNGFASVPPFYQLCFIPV
Chain of Nuclear receptor subfamily 1 group I member 3 (Homo sapiens) (Q14994 whole entry, looked up): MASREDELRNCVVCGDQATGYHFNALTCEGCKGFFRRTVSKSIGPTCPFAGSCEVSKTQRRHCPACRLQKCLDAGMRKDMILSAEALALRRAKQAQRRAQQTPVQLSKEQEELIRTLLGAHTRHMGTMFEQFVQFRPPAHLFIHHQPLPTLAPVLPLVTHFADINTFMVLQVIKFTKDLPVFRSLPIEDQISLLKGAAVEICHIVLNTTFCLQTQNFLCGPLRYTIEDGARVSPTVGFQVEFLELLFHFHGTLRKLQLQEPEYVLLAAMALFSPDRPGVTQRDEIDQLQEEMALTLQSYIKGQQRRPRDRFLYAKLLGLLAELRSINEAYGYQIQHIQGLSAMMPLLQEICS

COC(=O)N[C@H](C(=O)N1CCC[C@H]1C(=O)Nc1ccc([C@@H]2CC[C@@H](c3ccc(NC(=O)[C@@H]4CCCN4C(=O)[C@@H](NC(=O)OC)C(C)C)cc3)N2c2ccc(C(C)(C)C)cc2)cc1)C(C)C
inactive: Potency [1] | Potency [2]

Cn1c(=O)cc(N2CCC[C@@H](N)C2)n(Cc2ccccc2C#N)c1=O
inactive: Potency [1] | Potency [3] | Potency [2] | Potency [4]

COc1cnc(-n2cnc(C)n2)c2c1c(C(=O)C(=O)N1CCN(C(=O)c3ccccc3)CC1)cn2COP(=O)(O)O
inactive: Potency [1]

CCCC[C@H](NC(=O)[C@@H]1[C@@H]2[C@H](CN1C(=O)[C@@H](NC(=O)NC1(CS(=O)(=O)C(C)(C)C)CCCCC1)C(C)(C)C)C2(C)C)C(=O)C(=O)NC1CC1
inactive: Potency [1] | Potency [3]

CC(C)CN(C[C@@H](O)[C@H](Cc1ccccc1)NC(=O)[C@@H](NC(=O)CNCc1cccc(F)c1)C(C)(C)C)S(=O)(=O)c1cccc(N)c1
inactive: Potency [1] | Potency [3]

C=C[C@@H]1C[C@]1(NC(=O)[C@@H]1C[C@@H](Oc2ncc(OC)c3ccc(Cl)cc23)CN1C(=O)[C@@H](NC(=O)OC(C)(C)C)C(C)(C)C)C(=O)NS(=O)(=O)C1CC1
active: Potency [3] 20.5 µM
inactive: Potency [1] | Potency [2]

O=C(/C=C/c1ccc(O)c2c1[C@H](C(=O)O)[C@@H](c1ccc(O)c(O)c1)O2)O[C@H](Cc1ccc(O)c(O)c1)C(=O)O
inactive: Potency [1] | outcome [5] | outcome [6] | Potency [7] | outcome [8] | Potency [9] | Potency [11] | outcome [12] | max response [13] -1.18% | outcome [14] | Potency [15] | outcome [16] | outcome [17]
active: Potency [10] 14.1 µM
